This is an account of results in PMC7826789 (International Journal of Molecular Sciences, 2021).

One assay relates to T1, PIP5K2B.
T1 construct: gene PIP4K2B
The following applies: Compound Concentration (nM):1000.

The subject of another assay is T2, PIP5K2C.
T2 construct: gene PIP4K2C
Conditions: Compound Concentration (nM):1000.

In a further assay the test system is T3, PKAC-alpha.
T3 construct: gene PRKACA
The following applies: Compound Concentration (nM):1000.

A further assay deals with T4, PKAC-beta.
T4 construct: gene PRKACB
The following applies: Compound Concentration (nM):1000.

In the next assay the test system is PKMYT1. Conditions: Compound Concentration (nM):1000.
Another assay concerns PKN1. Conditions: Compound Concentration (nM):1000.
The test system of another assay is PKN2. The following applies: Compound Concentration (nM):1000.
The test system of another assay is PKNB(M.tuberculosis). The following applies: 1 µM.
The test system of another assay is PLK1. The following applies: Compound Concentration (nM):1000.
For another assay, the system named is PLK2. The following applies: Compound Concentration (nM):1000.
A further assay has as its system PLK3. Conditions: Compound Concentration (nM):1000.
The next assay has as its system PLK4. The following applies: Compound Concentration (nM):1000.
The subject of the next assay is PRKCD. Conditions: Compound Concentration (nM):1000.
Another assay relates to PRKCE. Conditions: Compound Concentration (nM):1000.
The test system of the next assay is PRKCH. The following applies: Compound Concentration (nM):1000.
Another assay deals with PRKCI. The following applies: Compound Concentration (nM):1000.
In the next assay the test system is PRKCQ. Conditions: Compound Concentration (nM):1000.
In another assay the test system is PRKD1. Conditions: Compound Concentration (nM):1000.
The subject of a further assay is PRKD2. The following applies: Compound Concentration (nM):1000.
The subject of the next assay is PRKD3. The following applies: Compound Concentration (nM):1000.
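Further: KINOMEscan scanMAX binding as percent activity remaining versus control; lower means stronger binding.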

`COc1cccc(-n2ncc3c(N/N=C/c4ccncc4)ncnc32)c1` [GW784752X]: the “Percent Control” value in the assay on PIP5K2B is 91%; in the assay on PIP5K2C, 19%; in the assay on PKAC-alpha, 100%; in the assay on PKAC-beta it was 99%; in the assay on PKMYT1, 100%; in the assay with PKN1 it was 100%. Also, the “Percent Control” value in the assay with PKN2 was found to be 100%; with PKNB(M.tuberculosis), 100%; in the assay on PLK1, 88%; in the assay with PLK2 it was 94%; in the assay on PLK3, 88%; in the assay on PLK4, 84%. Also, the “Percent Control” value in the assay with PRKCD is 100%; with PRKCE, 100%; with PRKCH, 99%; with PRKCI it was 72%; in the assay on PRKCQ, 100%; in the assay with PRKD1 it was 100%. For the same molecule, the results for the “Percent Control” value in the assay on PRKD2 and in the assay on PRKD3 were 100% and 91%, respectively.
Take `CCS(=O)(=O)c1ccc(OC)c(Nc2ncc(-c3cccc(F)c3)o2)c1` [GW621970X]: the “Percent Control” value in the assay with PIP5K2B is 99%; with PIP5K2C, 3.8%; with PKAC-alpha, 100%; in the assay with PKAC-beta, 100%; in the assay with PKMYT1 it was 100%; with PKN1, 100%. Further, the “Percent Control” value stood at 68% with PKN2; 100% with PKNB(M.tuberculosis); 96% in the assay on PLK1; 93% with PLK2; 100% with PLK3; 40% in the assay on PLK4. Moreover, the “Percent Control” value in the assay with PRKCD, with PRKCE, in the assay on PRKCH, in the assay with PRKCI, in the assay on PRKCQ and in the assay with PRKD1 was 100% in each case. The “Percent Control” value in the assay with PRKD2 is 100%; in the assay with PRKD3, 85%.
For the molecule `CCc1ccc(Oc2nccc(-c3c(-c4ccc(F)cc4)ncn3C3CCNCC3)n2)cc1` [SB-242719], the “Percent Control” value was 100% with PIP5K2B; 100% with PIP5K2C; 36% with PKAC-alpha; 31% in the assay with PKAC-beta; 89% in the assay on PKMYT1; 94% with PKN1. Moreover, the “Percent Control” value in the assay on PKN2 was 91%; with PKNB(M.tuberculosis) it was 81%; in the assay on PLK1, 98%; in the assay on PLK2, 77%; with PLK3, 83%; with PLK4, 79%. Moreover, the “Percent Control” value in the assay with PRKCD was 100%; in the assay with PRKCE it was 95%; in the assay with PRKCH, 100%; in the assay with PRKCI it was 95%; in the assay on PRKCQ it was 84%; in the assay with PRKD1, 95%. Moreover, the “Percent Control” value is 85% in the assay on PRKD2 and 70% in the assay on PRKD3.
On to `CC1=C(C(=O)Nc2ccc3[nH]ncc3c2)C(c2ccc3ccccc3c2)CC(=O)N1` (centres unmarked) [GSK270822A], for which the “Percent Control” value was 100% in the assay with PIP5K2B; 83% in the assay with PIP5K2C; 64% in the assay with PKAC-alpha; 68% in the assay on PKAC-beta; 90% in the assay with PKMYT1; 45% in the assay on PKN1. Besides, the “Percent Control” value is 76% in the assay on PKN2; 87% in the assay on PKNB(M.tuberculosis); 73% in the assay with PLK1; 100% in the assay with PLK2; 82% with PLK3; 88% with PLK4. For the same molecule, the “Percent Control” value with PRKCD was 100%; in the assay with PRKCE, 100%; in the assay with PRKCH it was 100%; in the assay with PRKCI, 80%; in the assay with PRKCQ it was 82%; with PRKD1, 100%. In addition, the “Percent Control” value in the assay on PRKD2 was 100%; with PRKD3, 22%.
For `COc1ccc(COc2ccc(Cc3cnc(N)nc3N)cc2OC)cc1` [GW632580X], the “Percent Control” value with PIP5K2B was 100%; in the assay with PIP5K2C, 100%; in the assay on PKAC-alpha, 91%; in the assay on PKAC-beta it was 100%; in the assay on PKMYT1, 100%; in the assay on PKN1 it was 82%. For the same molecule, the “Percent Control” value is listed as 100% with PKN2; 69% with PKNB(M.tuberculosis); 100% with PLK1; 100% with PLK2; 97% in the assay on PLK3; 72% with PLK4. Besides, the “Percent Control” value was 71% in the assay with PRKCD; 100% in the assay on PRKCE; 100% in the assay on PRKCH; 88% in the assay on PRKCI; 79% with PRKCQ; 100% in the assay with PRKD1. In addition, the “Percent Control” value in the assay on PRKD2 and in the assay with PRKD3 was 100% each time.
As to `O=C(Nc1n[nH]c2nc(-c3ccc(O)cc3)c(Br)cc12)C1CC1` [SB-725317], the “Percent Control” value was 100% in the assay with PIP5K2B; 91% in the assay with PIP5K2C; 100% in the assay on PKAC-alpha; 100% with PKAC-beta; 100% in the assay with PKMYT1; 89% in the assay on PKN1. The “Percent Control” value was determined as 100% in the assay with PKN2; 31% with PKNB(M.tuberculosis); 100% in the assay on PLK1; 83% with PLK2; 88% in the assay with PLK3; 82% in the assay on PLK4. For the same molecule, the “Percent Control” value is 45% in the assay with PRKCD; 46% in the assay on PRKCE; 78% in the assay with PRKCH; 90% with PRKCI; 58% in the assay on PRKCQ; 100% with PRKD1. Further, the results for the “Percent Control” value with PRKD2 and with PRKD3 were 100% and 99%, respectively.
As for `Cl.O=C(Nc1ccc(Oc2ccc3[nH]c(NC(=O)c4ccco4)nc3c2)cc1)Nc1cc(C(F)(F)F)ccc1F` [GW683134A], the “Percent Control” value is 100% with PIP5K2B; 76% in the assay on PIP5K2C; 100% with PKAC-alpha; 100% with PKAC-beta; 100% with PKMYT1; 100% with PKN1. For the same molecule, the “Percent Control” value came out at 79% with PKN2; 99% in the assay on PKNB(M.tuberculosis); 100% with PLK1; 88% in the assay on PLK2; 86% in the assay with PLK3; 100% in the assay on PLK4. The “Percent Control” value was 99% in the assay on PRKCD; 100% with PRKCE; 92% with PRKCH; 100% with PRKCI; 100% in the assay on PRKCQ; 68% in the assay with PRKD1. The “Percent Control” value in the assay on PRKD2 is 100%; in the assay with PRKD3, 82%.
With `CN1CCN(C(=O)c2ccc(NC(=O)Nc3ccc(N(C)c4ccnc(Nc5ccc(CS(C)(=O)=O)cc5)n4)cc3)cc2)CC1.Cl` [GW830263A], the “Percent Control” value in the assay with PIP5K2B was 17%; in the assay on PIP5K2C it was 0.9%; in the assay with PKAC-alpha it was 100%; in the assay on PKAC-beta it was 100%; with PKMYT1 it was 96%; with PKN1, 70%. Further, the “Percent Control” value is listed as 100% in the assay on PKN2; 87% in the assay on PKNB(M.tuberculosis); 100% in the assay with PLK1; 100% in the assay with PLK2; 100% in the assay with PLK3; 2.7% with PLK4. Further, the “Percent Control” value with PRKCD is 100%; with PRKCE it was 99%; with PRKCH, 100%; in the assay with PRKCI, 74%; in the assay on PRKCQ, 51%; in the assay on PRKD1, 100%. Besides, the “Percent Control” value in the assay with PRKD2 and in the assay with PRKD3 was 100% each time.
On to `COc1cccc(-c2c[nH]c3c(N/N=C/c4ccncc4)ncnc23)c1` [GW814408X], for which the “Percent Control” value in the assay with PIP5K2B was 100%; with PIP5K2C, 9.1%; with PKAC-alpha, 100%; with PKAC-beta, 100%; with PKMYT1, 100%; with PKN1 it was 100%. The “Percent Control” value in the assay with PKN2 is listed as 100%; in the assay with PKNB(M.tuberculosis), 99%; with PLK1 it was 95%; with PLK2, 100%; with PLK3 it was 100%; in the assay on PLK4, 96%. Besides, the “Percent Control” value in the assay on PRKCD was 100%; in the assay on PRKCE, 100%; with PRKCH, 100%; with PRKCI, 30%; in the assay on PRKCQ, 100%; with PRKD1 it was 100%. Besides, the “Percent Control” value is 100% in the assay on PRKD2 and 91% in the assay with PRKD3.
On to `COc1cc(/C=N/Nc2ncnc3[nH]ncc23)ccc1O` [GW578748X], for which the “Percent Control” value is 74% with PIP5K2B; 24% with PIP5K2C; 100% in the assay on PKAC-alpha; 100% in the assay on PKAC-beta; 100% in the assay on PKMYT1; 100% with PKN1. The “Percent Control” value in the assay with PKN2 is recorded as 100%; with PKNB(M.tuberculosis), 50%; with PLK1, 84%; in the assay on PLK2, 31%; with PLK3, 52%; in the assay with PLK4 it was 36%. For the same molecule, the “Percent Control” value in the assay on PRKCD is 78%; with PRKCE, 100%; in the assay with PRKCH it was 100%; with PRKCI, 63%; in the assay on PRKCQ, 96%; with PRKD1, 100%. Besides, the “Percent Control” value is 100% with PRKD2 and 85% in the assay with PRKD3.
